Among the data in publication PMC7826789 (International Journal of Molecular Sciences, 2021) are Kinases covered values, retold here.

With `O=C(Nc1ccccc1)Nc1cccc(Oc2ccc3nccn3n2)c1` [TPKI-39], the Kinases covered entry with CSF1R is reported as “CSF1R”.
The same measure, in the same setting: the value for `Cn1ccc2ncnc(Oc3ccc(NC(=O)Nc4ccccc4)cc3)c21` [TPKI-69] was “CSF1R”.
Consider `Fc1ccc(-c2nn3ccccc3c2-c2ccncc2)cc1` [GW434756X], for which, in the experiment with CSNK1A1, the Kinases covered result is listed as “CSNK1A1”.
Regarding `Nc1nccc(-c2c(-c3ccc(F)cc3)ncn2C2CCN(Cc3ccccc3)CC2)n1` [SB-219980], the values for the Kinases covered entry in the experiment on CSNK1A1, in the experiment on CSNK1D and with CSNK1E were “CSNK1A1”, “CSNK1D” and “CSNK1E”, respectively.
Consider `Cc1nccc(-c2c(-c3ccc(F)cc3)ncn2CCCN2CCOCC2)n1` [SB-282975], for which the Kinases covered entry in the experiment on CSNK1D was “CSNK1D”.
Turning to `C[C@@H]1CCN(C(=O)CC#N)C[C@@H]1N(C)c1ncnc2[nH]ccc12` [PFE-PKIS 25], the Kinases covered result with DCLK3 is given as “DCLK3”.
Turning to `Cc1cc(NC(=O)c2cccc(NC(=O)/C=C/CN(C)C)c2)ccc1Nc1nccc(-c2cccnc2)n1` [JNK-IN-7], the Kinases covered result in the experiment on DRAK1 is recorded as “DRAK1”.
In the case of `CCC(NN(C)C)=C1C(=O)Nc2ccc(C(C)=O)cc21` [BI00036838], the Kinases covered result in the experiment with DYRK1B is “DYRK1B”; with DYRK2, “DYRK2”.
